Laboratory results from PubChem BioAssay (Tox21).
A number with no mark means an inactive call. A call without a number means that no potency is given here. Active and inactive are the calls of the source. The call rests on the fitted dose curve.

Target: Gonadotropin-releasing hormone receptor (Homo sapiens) (UniProt P30968)
Assay: Human gonadotropin-releasing hormone receptor (GnRHR) small molecule agonists, calcium flux assay in GnRHR-HEK293 cells (AID 1920063); further: nearly all actives have a fitted effect of over 35% in size
Summary of the method: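 Intracellular calcium rise is the read-out: engineered human GnRHR HEK293 cells, dye-loaded, are exposed to DMSO-dissolved compounds and fluorescence at Ex/Em 480/540 is tracked for 3 min.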
Potency means the concentration at half of the fitted maximal effect.

Gonadotropin-releasing hormone receptor (Homo sapiens), sequence (P30968 whole entry, looked up): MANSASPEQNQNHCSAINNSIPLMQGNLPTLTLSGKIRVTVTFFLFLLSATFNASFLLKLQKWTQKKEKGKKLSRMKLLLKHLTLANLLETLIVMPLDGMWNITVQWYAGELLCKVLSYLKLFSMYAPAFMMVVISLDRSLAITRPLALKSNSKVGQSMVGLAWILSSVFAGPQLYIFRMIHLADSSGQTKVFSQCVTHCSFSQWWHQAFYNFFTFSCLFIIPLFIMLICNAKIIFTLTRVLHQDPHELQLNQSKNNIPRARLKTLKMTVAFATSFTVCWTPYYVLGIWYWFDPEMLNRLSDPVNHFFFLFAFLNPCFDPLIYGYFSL

With `Nc1ccccc1N` the Potency was 35.5 µM (active).

`Cc1ncsc1CCO` was tested, and the Potency was “inactive”.

In the case of `Cc1ccc(C(=O)c2cc(O)c(O)c([N+](=O)[O-])c2)cc1`, the Potency was “inactive”.

In the case of `CC1(C)COCN1`, the Potency was “inactive”.

In the case of `CCCCCCCCC1CCC(=O)O1` (stereo not drawn), the Potency was “inactive”.

For `CCOC(=O)NCCC[Si](OCC)(OCC)OCC`, the Potency was “inactive”.

With `Oc1ccc(O)c2c(O)cccc12` the Potency was “inactive”.

With `CC(=O)OCCN(CCOC(C)=O)c1ccc(N=Nc2ccc([N+](=O)[O-])cc2C#N)cc1` the Potency was “inactive”.

In the case of `CCOC(/C=C(\C)CCC=C(C)C)OCC`, the Potency was “inactive”.

In the case of `O=C(O)CCCCCC(=O)O`, the Potency was “inactive”.

With `COC(=O)c1ccccc1C(=O)c1ccc(OCCN2CCCCC2)cc1` the Potency was “inactive”.

For `CCCCCc1cccc(=O)o1`, the Potency was “inactive”.

For `CCN(C=O)CC`, the Potency was “inactive”.

`CCCCCCCCCCCCCCCC[N+](C)(C)CC` was tested, and the Potency was 13.8 µM (active).

In the case of `C=CCCCCCCCCO`, the Potency was “inactive”.

For `Cc1oncc1C(=O)Nc1ccc(C(F)(F)F)cc1`, the Potency was “inactive”.

For `Oc1c(Cl)ccc(Cl)c1Cl`, the Potency was “inactive”.

`CCOc1ccc(Cc2nccc3cc(OCC)c(OCC)cc23)cc1OCC` was tested, and the Potency was “inactive”.

In the case of `OC[C@H]1O[C@@](CO)(O[C@H]2O[C@H](CO)[C@@H](O)[C@H](O)[C@H]2O)[C@@H](O)[C@@H]1O`, the Potency was “inactive”.

With `Cc1cc(OCCOCC[N+](C)(C)Cc2ccccc2)ccc1C(C)(C)CC(C)(C)C` the Potency was 38.7 µM (active).

In the case of `O=c1cccc[nH]1`, the Potency was “inactive”.

In the case of `Fc1ccccc1-c1ccccc1`, the Potency was “inactive”.

For `C=C1C[C@]23C[C@@]1(O)CC[C@H]2[C@@]12C=C[C@H](O)[C@@](C)(C(=O)O1)[C@H]2[C@@H]3C(=O)O`, the Potency was “inactive”.

With `OC[C@H]1O[C@@H]2O[C@H]3[C@H](O)[C@@H](O)[C@@H](O[C@H]4[C@H](O)[C@@H](O)[C@@H](O[C@H]5[C@H](O)[C@@H](O)[C@@H](O[C@H]6[C@H](O)[C@@H](O)[C@@H](O[C@H]7[C@H](O)[C@@H](O)[C@@H](O[C@H]1[C@H](O)[C@H]2O)O[C@@H]7CO)O[C@@H]6CO)O[C@@H]5CO)O[C@@H]4CO)O[C@@H]3CO` the Potency was “inactive”.

In the case of `Cc1cccc2cccnc12`, the Potency was “inactive”.

In the case of `Cc1cnccn1`, the Potency was “inactive”.

`CCCCCCCCCCCCCCCCC` was tested, and the Potency was “inactive”.

With `C[C@@H]1CC(=O)NN=C1c1ccc(NN=C(C#N)C#N)cc1` the Potency was “inactive”.

With `COC(=O)Nc1nc2ccc(Sc3ccccc3)cc2[nH]1` the Potency was “inactive”.

For `c1ccc(CNc2ncnc3c2ncn3C2CCCCO2)cc1` (stereo not drawn), the Potency was “inactive”.

For `Cc1ccccc1N=O`, the Potency was “inactive”.

`CC1=C(CC(=O)O)c2cc(F)ccc2/C1=C\c1ccc(S(C)=O)cc1` (stereo not drawn) was tested, and the Potency was “inactive”.

In the case of `CC1=CC[C@@H]2C[C@H]1C2(C)C`, the activity change was 0.0518% [at 11.8 µM, active compounds read high].

In the case of `Clc1nc(Cl)c(Cl)c(Cl)c1Cl`, the Potency was “inactive”.

For `CCCN1C=CN(C)C1`, the Potency was “inactive”.

In the case of `CC(C)CCCC(C)CCO` (stereo not drawn), the Potency was “inactive”.

For `CC(C)(C)c1ccc(C(=O)CCCCl)cc1`, the Potency was “inactive”.

`C/C=C/C(=O)CCCC` was tested, and the Potency was “inactive”.

For `CN(C(=O)c1c(O)c2ccccc2n(C)c1=O)c1ccccc1`, the Potency was “inactive”.

In the case of `CC(C)(O)C#CC(C)(C)O`, the Potency was “inactive”.

In the case of `O=C1Nc2ccccc2C1(c1ccc(O)cc1)c1ccc(O)cc1`, the Potency was “inactive”.

In the case of `NS(=O)(=O)c1ccccc1OC(F)(F)F`, the Potency was “inactive”.

For `c1cc(C(c2ccc(OCC3CO3)cc2)C(c2ccc(OCC3CO3)cc2)c2ccc(OCC3CO3)cc2)ccc1OCC1CO1` (stereo not drawn), the Potency was “inactive”.

With `CC(=O)[C@@]1(O)CC[C@H]2[C@@H]3CCC4=CC(=O)CC[C@]4(C)[C@H]3CC[C@@]21C` the Potency was “inactive”.

In the case of `Cc1ccc(S(N)(=O)=O)cc1`, the Potency was “inactive”.

With `C=C(C)C(=O)OCCC[Si](Cl)(Cl)Cl` the Potency was “inactive”.

For `COc1ccc(-c2coc3cc(O)cc(O)c3c2=O)cc1`, the Potency was “inactive”.

For `c1ccc2nccnc2c1`, the Potency was “inactive”.
